Assay results taken from PubChem BioAssay AID1220 (Sanford-Burnham Center for Chemical Genomics, 2008).
About 1,300 (0.68%) of roughly 190,000 compounds were called active. The sample holds actives, similar compounds and a random draw of the others, so the mix is not that of the screen. Rule as the data show it: active = inhibition above about 50%; inactive = the rest.

Each molecule was assayed against Mannose-6-phosphate isomerase (Homo sapiens) (UniProt P34949) (assay: human PMI inhibitors, high substrate, primary screen, biochemical, fluorescence intensity, high mannose 6-phosphate (AID 1220)). Details: recombinant PMI enzyme, coupled fluorescence intensity; at 20 µM; active compounds read high.
Chain of Mannose-6-phosphate isomerase (Homo sapiens) (P34949 whole entry, looked up): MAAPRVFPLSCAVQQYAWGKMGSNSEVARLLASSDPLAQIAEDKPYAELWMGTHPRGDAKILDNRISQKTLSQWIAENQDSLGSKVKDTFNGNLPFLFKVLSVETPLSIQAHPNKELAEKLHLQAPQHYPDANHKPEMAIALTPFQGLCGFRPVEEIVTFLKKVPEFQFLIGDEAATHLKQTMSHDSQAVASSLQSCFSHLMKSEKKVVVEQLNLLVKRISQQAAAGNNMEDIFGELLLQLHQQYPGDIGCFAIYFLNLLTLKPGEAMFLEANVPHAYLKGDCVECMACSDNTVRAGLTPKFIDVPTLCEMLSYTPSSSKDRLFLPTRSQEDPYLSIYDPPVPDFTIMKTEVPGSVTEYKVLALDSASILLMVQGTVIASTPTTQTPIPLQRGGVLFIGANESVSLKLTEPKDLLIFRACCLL

Row | Structure (SMILES) | inhibition
1 | COc1ccc(CC(=O)OC(C)CN2CCOCC2)cc1 (configuration not stated) | -1.4% (inactive)
2 | O=C(/C=C\c1ccccc1)Oc1cccc2cccnc12 | 51.9% (active)
3 | NC(=O)NC(=O)CC1S/C(=N/N=C2/NC(=O)CS2)NC1=O (configuration not stated) | 24.9% (inactive)
4 | O=C(NCCC1=CCCCC1)C(=O)NCC(c1ccco1)N1CCN(c2ccc(F)cc2)CC1 (configuration not stated) | 2.7% (inactive)
5 | COc1ccc(/C=N/NC(=O)c2ccncc2)cc1[N+](=O)[O-] | -13.2% (inactive)
6 | Cc1cc(-c2ccco2)n(CC(=O)O)n1 | -2.6% (inactive)
7 | CC(/C=N/NC(=O)c1cc(-c2ccc(Cl)cc2)nc2ccccc12)=C\c1ccco1 | 11.8% (inactive)
8 | CC1=Nc2ncnn2C(c2ccccc2)/C1=N\O (configuration not stated) | -9.4% (inactive)
9 | COc1ccc(Nc2ccccc2N)cc1 | 3.8% (inactive)
10 | O=[N+]([O-])c1cc2oc3c(c2c(C=NCc2ccccc2)c1O)CCCC3 | 50.7% (active)
11 | CC1(C)Oc2ccc(C(=O)N3CCOCC3)cc2N(CC(=O)Nc2ccccc2)C1=O | 6.6% (inactive)
12 | Clc1ccc(-c2nnc3n2CCCCS3)cc1 | -8.4% (inactive)
13 | Cc1c(Nc2ncnc3nc[nH]c23)c(=O)n(-c2ccccc2)n1C | 1.1% (inactive)
14 | CCSc1nnc(NC(=O)C2CC(=O)N(Cc3ccc(C)cc3)C2)s1 (configuration not stated) | -13.3% (inactive)
15 | CCC(CC)COC(=O)C(C#N)c1nc2ccccc2nc1N1CCN(CC)CC1 (configuration not stated) | 17.2% (inactive)
16 | CC1CCN(c2ccc(/C=N\Nc3nncn3N)cc2[N+](=O)[O-])CC1 | 43.7% (inactive)
17 | OCCNCC(O)Cn1ccc2ccccc21 (configuration not stated) | 12% (inactive)
18 | O=C(/C=C\NCC(=O)c1ccccc1)c1ccc(F)cc1 | -70.8% (inactive)
19 | Cc1cc2nc(CS(=O)(=O)c3ccccc3)cc(=O)n2[nH]1 | 0.1% (inactive)
20 | N#CC1(C#N)CC(C=O)=C(N)C1(C#N)CC(=O)c1ccc(F)cc1 (configuration not stated) | 52.8% (active)
21 | c1cncc(-c2nnc(-c3cccnc3)nn2)c1 | 62.4% (active)
22 | CCCCCCn1c(N)c(C#N)c2ccc([N+](=O)[O-])cc2c1=O | 63.1% (active)
23 | CCN(C(=O)CN1CCN(c2ccc(OC)cc2)CC1)c1c(N)n(Cc2ccccc2)c(=O)[nH]c1=O | 2.4% (inactive)
24 | O=C(NNC(=O)C1CC(c2cccnc2)=NO1)Nc1ccccc1F (configuration not stated) | -6.2% (inactive)
25 | Cc1[nH]c(=O)c(C#N)cc1-c1ccccc1 | 10.3% (inactive)
26 | CCOc1cc(N2CCOCC2)c(OCC)cc1NC(=O)C1CCCC1 | -1% (inactive)

Row | Structure (SMILES) | inhibition
27 | COC(=O)Cc1sc(-c2ccccn2)nc1-c1ccccc1 | 21.2% (inactive)
28 | Cn1c(C(=O)O)cnc1Sc1ncc(C(F)(F)F)cc1Cl | -17.5% (inactive)
29 | COC(=O)CP(=O)(c1ccccc1)c1ccccc1 | -5.8% (inactive)
30 | Cc1cccc(NC2SC(=O)NC2=O)c1 (configuration not stated) | 0.9% (inactive)
31 | CC(=O)NC1(C(F)(F)F)NC(=O)N(c2ccc(F)cc2)C1=O (configuration not stated) | -10.2% (inactive)
32 | Cc1cc(NC(=O)COc2cccc3cccnc23)no1 | 51.1% (active)
33 | CCOC(=O)c1nn(-c2ccccc2)c(=O)c2c(NC(C)=O)scc12 | 0% (inactive)
34 | CC1=CC(C)(C)N=C(NC#N)N1 | 2.4% (inactive)
35 | CNC(=O)/C(C#N)=C/c1ccc(-c2ccccc2[N+](=O)[O-])o1 | 61% (active)
36 | CCOc1cc([C@@H]2C[C@H]3CN(c4ccccc4)C(=O)[C@]34CCCN24)ccc1OC | 57.1% (active)
37 | CC(C)C(=O)Nc1ccc(C(=O)N2CCCCCC2)cc1 | -8.1% (inactive)
38 | FC(F)(F)c1cccc(NC(=S)NC(c2ccccc2)c2ccccc2)c1 | -5.4% (inactive)
39 | CC1CCCCN1CCNC(=O)Cn1nc(-c2ccccc2)ccc1=O (configuration not stated) | -4.4% (inactive)
40 | Cc1oc(/N=C/c2cccc3ccccc23)c(C#N)c1C | 20.1% (inactive)
41 | COc1cc(Cl)c(C)cc1NC(=O)CSc1nnc(CCC(=O)O)c(=O)[nH]1 | 6.6% (inactive)
42 | O=C(Nc1ccccc1)C1=C[C@@H](c2ccc(Br)cc2)C[C@@H](OCCCCO)O1 | 12.2% (inactive)
43 | Fc1ccc(-n2nnc(-c3cccnc3)n2)cc1 | -1.8% (inactive)
44 | Nn1cnnc1N/N=C/c1ccc(Cl)c([N+](=O)[O-])c1 | 60.2% (active)
45 | Cc1ccc(S(=O)(=O)Oc2ccc(C)cc2/C=N/N=C2\NC(=O)C(C)S2)cc1 (configuration not stated) | 8.8% (inactive)
46 | Cc1ccc(NC2=CC(=O)C(=O)c3ccccc32)cc1 | 56.2% (active)
47 | CCN=c1scc(-c2ccco2)n1/N=C/c1ccc(O)cc1 | -22.4% (inactive)
48 | CCN1/C(=N\N)c2cccc3cccc1c23 | -13% (inactive)
49 | NC(=O)c1ccc(Oc2cccc3cccnc23)c([N+](=O)[O-])c1 | 50.2% (active)
50 | CN=c1scc(-c2ccccc2F)n1/N=C/c1ccc[nH]1 | -2.3% (inactive)
51 | CC1(C)CC(=O)C(C2=NC(C)(C)Cc3ccccc32)=C(O)C1 | -9.5% (inactive)
52 | N#Cc1ccc(C(=O)Nc2cc(S(=O)(=O)N3CCCC3)ccc2OCC(F)(F)F)cc1 | -0.6% (inactive)

Row | Structure (SMILES) | inhibition
53 | COc1ccc(OC)c(C2CC(=O)N3CN(c4cccc(Cl)c4)CSC3=C2C#N)c1 (configuration not stated) | 35% (inactive)
54 | Cc1ccc2[nH]c3c(c2c1)CCC3=O | 15.5% (inactive)
55 | COc1ccc(OC)c(S(=O)(=O)Nc2ccccc2SC)c1 | 57.1% (active)
56 | COc1ccc(/C=C(/NC(=O)c2ccccc2)C(=O)N/N=C/c2ccc3c(c2)OCO3)cc1OC | -10.4% (inactive)
57 | COc1ccc(N=Cc2cc3c(cc2O)OC(N)=C(C#N)C3c2ccccc2)cc1 (configuration not stated) | 50.4% (active)
58 | COC(=O)c1ccc(NC(=S)NC(=O)c2c(Cl)cnn2C)cc1 | -3.2% (inactive)
59 | COc1ccc(-c2c(C)nn3c(N4CCC(C(=O)NCCN(C)C)CC4)cc(C)nc23)cc1OC | 5.7% (inactive)
60 | O=C(CCN1CCOCC1)c1ccccc1 | -3.1% (inactive)
61 | CCc1ccc(-n2c(Cc3ccccc3)n[nH]c2=S)cc1 | 10.9% (inactive)
62 | O=C(O)CCc1c(C(=O)O)[nH]c2ccccc12 | -4.7% (inactive)
63 | COc1cc(N2CCCC2)c(OC)cc1/C=C(/C#N)c1cccc(F)c1 | 11.2% (inactive)
64 | Cn1ncc(N=Cc2ccccc2)c1C(=O)Nc1cccc(Cl)c1 | 14.7% (inactive)
65 | COc1ccc(NC(=O)c2ccccc2NC(=O)CSc2ccccc2)cc1 | 2.1% (inactive)
66 | CCCCN1C(=O)/C(=C(/C#N)C(N)=O)c2ccccc21 | 36.9% (inactive)
67 | CCN(CC)CCCNC(=O)c1ccc2c(SCC(=O)O)c3c(nc2c1)CCC3 | -9.3% (inactive)
68 | COc1ccc(C(=O)OCC(=O)c2ccc(C3CCCCC3)cc2)cc1 | 9.2% (inactive)
69 | CN(CC(=O)Nc1ccc(F)cc1)c1ccc(S(=O)(=O)N2CCCC2)cn1 | 1.4% (inactive)
70 | Cc1cc(Nc2ccc(F)cc2Cl)n2ncnc2n1 | 16.6% (inactive)
71 | CCC(=Nc1ccc(N)cc1)C1=C(O)C(C(=O)OC)C(C)(C)CC1=O (configuration not stated) | 53.8% (active)
72 | Cc1cc([N+](=O)[O-])cc2c1NC(=O)C2(O)N1CCOCC1 (configuration not stated) | 16.7% (inactive)
73 | c1ccc(NC2=Nc3cccc4cccc2c34)cc1 | 9.8% (inactive)
74 | Cc1ccc(/C=C/C(=O)N2CC(=O)Nc3ccccc32)o1 | 1.3% (inactive)
75 | COc1cccc(OCC(=O)NNC(=S)Nc2ccc(Cl)cc2Cl)c1 | 3.7% (inactive)
76 | O=C(Oc1cccc2cccnc12)c1cccc(N2C(=O)C3C4CCC(C4)C3C2=O)c1 (configuration not stated) | 51.9% (active)
77 | CCC1Sc2ccccc2N(CC(=O)NCc2ccc3c(c2)OCO3)C1=O (configuration not stated) | -3.8% (inactive)
78 | O=C(CN1CCC(NC(=O)Cc2ccccc2)CC1)Nc1ccccc1Br | -0.4% (inactive)

Row | Structure (SMILES) | inhibition
79 | Cn1c(=O)[nH]c(=O)c2c1nc(SCCN1CCOCC1)n2Cc1ccccc1 | 6.9% (inactive)
80 | CCc1ccccc1NC1Nc2cc(C)nn2S1 (configuration not stated) | 27.6% (inactive)
81 | COc1ccc(CCNC(=O)CS(=O)(=O)c2cn(CC(=O)N3CCOCC3)c3ccccc23)cc1OC | 51.4% (active)
82 | Cc1ccc(S(=O)(=O)O/N=C2\CCCc3ccccc32)cc1 | -0.1% (inactive)
83 | CCOC(=O)C(Cc1c(F)cccc1Cl)c1ccno1 (configuration not stated) | -11.3% (inactive)
84 | CN(C)C(=S)SCC(=O)NCc1ccc(F)cc1 | 10.8% (inactive)
85 | O=[N+]([O-])/C=C/c1c(OCc2ccccc2)ccc2ccccc12 | 3.1% (inactive)
86 | Cc1nnc(NC(=O)Oc2ccccc2)s1 | 4.4% (inactive)
87 | CCOc1cc(CNc2ccc(S(N)(=O)=O)cc2)cc(Cl)c1OC | 2.7% (inactive)
88 | Clc1ccccc1-c1ccc(/C=N/n2cnnc2)o1 | 6.7% (inactive)
89 | CC1(C)CC(=O)C(C2c3ccccc3Oc3ccccc32)C(=O)C1 | 52.9% (active)
90 | COC(=O)c1ccc(C(=O)Nc2ccc(N)cc2N)cc1 | 50.3% (active)
91 | COc1cc(C(=O)Oc2cc(C)cc(C)c2)cc(OC)c1OC | 9.6% (inactive)
92 | CCCC1C2CN(C(C)=O)CC=C2C(C#N)=C(N)C1(C#N)C#N (configuration not stated) | -10.2% (inactive)
93 | O=C(Oc1c(CN2CCOCC2)cc(Cl)c2cccnc12)c1ccccc1F | 51.4% (active)
94 | CCOC(=O)c1cc2c(C)n(-c3ccc(N(C)C)cc3)c(C)c2cc(C(=O)OCC)c1=O | 37.3% (inactive)
95 | O=C(OCc1cccnc1)C1=Cc2ccccc2OC1 | -1.4% (inactive)
96 | COc1cc(N=c2ssnc2Cl)cc(OC)c1OC | 47.1% (inactive)
97 | C=CCc1cccc(/C=N/NC(=O)CNc2ccccc2OC)c1O | -20.8% (inactive)
98 | O=C1CN(C(=O)c2cccs2)c2ccccc2N1 | 3.1% (inactive)
99 | COC(=O)N/N=C/c1cn(Cc2ccccc2Cl)c2ccccc12 | 16.8% (inactive)
100 | CC1=C(C#N)c2nc(N)c(C#N)c(C)c2/C1=C\c1ccc(C)cc1 | -35.8% (inactive)
101 | C/C=C/CSc1nc2c(c(=O)[nH]c(=O)n2C)n1Cc1ccc(C)cc1 | 14% (inactive)
102 | O=C1ON=C(c2ccccc2)/C1=C/c1ccc(-c2ccccc2[N+](=O)[O-])o1 | -11% (inactive)
